Laboratory results from PubChem BioAssay (Tox21).
Inconclusive results are not listed. Where a call stands in place of a potency, no number is given. Calls of active or inactive are those of the source. Unless noted, the call rests on the fitted dose curve.

Assays:
[1] = Nuclear factor erythroid 2-related factor 2/antioxidant responsive element (Nrf2/ARE) small molecule agonists: qHTS cell viability counter screen in human keratinocytes (AID 1919968; active means well fitted curve in the direction sought with a large enough effect in the repeat runs; an effect the other way counts as inactive or inconclusive; further: nearly all actives have a fitted effect of over 55% in size; further: potency means the concentration at half of the fitted maximal effect)
How it was run: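 CellTiter-Fluor fluorescence, read 1 h after reagent, gave viability in the same wells as the ARE-luciferase assay. KeratinoSens cells (1,500/well) had 23 h compound exposure at 37 C/5% CO2 following 5 h plating.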

[2] = Nuclear factor erythroid 2-related factor 2/antioxidant responsive element (Nrf2/ARE) small molecule agonists: luciferase reporter gene qHTS assay in human keratinocytes (AID 1919969); further: nearly all actives have a fitted effect of over 35% in size; further: potency means the concentration at half of the fitted maximal effect
[3] = target: Gonadotropin-releasing hormone receptor (Homo sapiens) (UniProt P30968); assay: Human gonadotropin-releasing hormone receptor (GnRHR) small molecule agonists, calcium flux assay in GnRHR-HEK293 cells (AID 1920063); further: nearly all actives have a fitted effect of over 35% in size
Chain of Gonadotropin-releasing hormone receptor (Homo sapiens) (P30968 whole entry, looked up): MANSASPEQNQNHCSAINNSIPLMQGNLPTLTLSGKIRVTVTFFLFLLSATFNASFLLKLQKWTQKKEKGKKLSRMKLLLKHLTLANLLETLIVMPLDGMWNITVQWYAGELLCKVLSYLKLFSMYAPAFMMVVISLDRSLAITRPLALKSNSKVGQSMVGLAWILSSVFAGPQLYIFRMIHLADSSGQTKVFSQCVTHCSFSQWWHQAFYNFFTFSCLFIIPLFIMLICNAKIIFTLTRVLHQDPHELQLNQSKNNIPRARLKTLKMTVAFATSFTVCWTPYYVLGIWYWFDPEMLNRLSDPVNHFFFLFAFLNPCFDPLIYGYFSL
How it was run: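 Agonist mode: compounds at 15 concentrations, in triplicate, went onto calcium dye-loaded GnRHR-HEK293 cells. Intracellular calcium was then followed as 480/540 nm fluorescence at 1 s intervals over 3 min.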

[4] = target: KiSS-1 receptor (Homo sapiens) (UniProt Q969F8); assay: Human kisspeptin (KISS1R) small molecule agonists, calcium flux assay in KISS1R-HEK293 cells (AID 1920064; active means well fitted curve in the direction sought with a large enough effect in the repeat runs; an effect the other way counts as inactive or inconclusive)
Chain of KiSS-1 receptor (Homo sapiens) (Q969F8 whole entry, looked up): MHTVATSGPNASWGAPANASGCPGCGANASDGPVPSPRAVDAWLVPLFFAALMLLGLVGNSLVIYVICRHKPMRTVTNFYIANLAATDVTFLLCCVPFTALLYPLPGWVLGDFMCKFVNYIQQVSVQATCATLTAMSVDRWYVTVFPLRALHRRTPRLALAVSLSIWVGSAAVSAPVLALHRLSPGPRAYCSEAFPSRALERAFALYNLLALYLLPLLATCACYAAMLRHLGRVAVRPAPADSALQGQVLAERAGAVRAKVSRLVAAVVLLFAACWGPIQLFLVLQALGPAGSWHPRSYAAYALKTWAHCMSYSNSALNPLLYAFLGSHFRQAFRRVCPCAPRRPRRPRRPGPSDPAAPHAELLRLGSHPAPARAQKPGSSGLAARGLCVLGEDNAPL
How it was run: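 Agonist mode: intracellular calcium rise tracked at 1 s intervals over 3 min (480/540 nm) immediately after compound addition to dye-loaded KISS1R-HEK293 stable cells. Each compound tested at 15 concentrations in triplicate.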

[5] = G protein-coupled receptor (GPCR) small molecule agonists, calcium flux assay: HEK293 wild type cell line counter screen (AID 1920065)
How it was run: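 Calcium flux counter screen: compound added in agonist mode at 15 concentrations in triplicate to dye-loaded parental HEK293 cells. Fluorescence (480/540) read kinetically for 3 min; ATP served as positive control.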

[6] = p53 small molecule agonists, cell-based qHTS assay with human liver microsomes (AID 1963577);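 further: p53 response element beta-lactamase reporter cells with liver microsomes plus NADPH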
How it was run: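 Metabolically competent format: test substances, human liver microsomes and NADPH (both 0.5 mg/mL final) incubated with p53RE-bla cells 16 h at 37 C. Beta-lactamase reporter signal then quantified by fluorescence.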

[7] = p53 small molecule agonists, cell-based qHTS assay with rat liver microsomes (AID 1963578)
How it was run: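 Each plate received p53RE-bla cells, then compound, then rat liver microsomes and NADPH (both 0.5 mg/mL final). Plates were held 16 h at 37 C, and beta-lactamase activity was detected with LiveBLAzer over 2 h.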

[8] = p53 small molecule agonists, cell-based qHTS assay with human liver microsomes: qHTS cell viability counter screen (AID 1963579); further: nearly all actives have a fitted effect of over 45% in size
How it was run: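 Tox21 library compounds, delivered from DMSO stocks, were tested on p53RE-bla cells together with 0.5 mg/mL human liver microsomes and 0.5 mg/mL NADPH (final) over 16 h at 37 C; CellTiter-Glo luminescence served as the cytotoxicity measure.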

[9] = p53 small molecule agonists, cell-based qHTS assay with rat liver microsomes: qHTS cell viability counter screen (AID 1963580); further: nearly all actives have a fitted effect of over 45% in size; further: potency means the concentration at half of the fitted maximal effect
How it was run: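 Counter screen for cytotoxicity under metabolic activation: rat liver microsomes and NADPH, 0.5 mg/mL final each, added with compounds to p53RE-bla HCT-116 cells; 16 h at 37 C, then ATP luminescence read.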

[10] = p53 small molecule agonists, cell-based qHTS assay: qHTS cell viability counter screen (AID 1963581); further: nearly all actives have a fitted effect of over 45% in size
How it was run: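 Counter screen read by CellTiter-Glo luminescence (ATP content, 30 min at room temperature), run in the same wells as the beta-lactamase reporter read. HCT-116 p53RE-bla cells saw compounds for 16 h at 37 C.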

[11] = target: 5-hydroxytryptamine receptor 2A (Homo sapiens) (UniProt P28223); assay: 5-hydroxytryptamine receptor 2A (HTR2A) small molecule antagonists, cell-based qHTS assay (AID 1963586); further: nearly all actives have a fitted effect of over 45% in size
Chain of 5-hydroxytryptamine receptor 2A (Homo sapiens) (P28223 whole entry, looked up): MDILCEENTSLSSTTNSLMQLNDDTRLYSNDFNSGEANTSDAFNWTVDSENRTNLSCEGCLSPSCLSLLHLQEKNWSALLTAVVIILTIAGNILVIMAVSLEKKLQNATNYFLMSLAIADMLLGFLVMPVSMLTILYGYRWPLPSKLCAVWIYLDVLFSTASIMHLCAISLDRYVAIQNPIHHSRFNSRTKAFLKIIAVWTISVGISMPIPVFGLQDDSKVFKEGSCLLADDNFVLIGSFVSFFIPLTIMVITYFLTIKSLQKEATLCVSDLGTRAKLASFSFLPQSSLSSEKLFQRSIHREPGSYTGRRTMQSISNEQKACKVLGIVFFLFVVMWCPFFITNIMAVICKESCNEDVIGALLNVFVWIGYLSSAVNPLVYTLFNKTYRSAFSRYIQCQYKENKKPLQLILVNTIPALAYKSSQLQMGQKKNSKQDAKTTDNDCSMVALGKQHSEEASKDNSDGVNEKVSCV
How it was run: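 CHO cells stably expressing human HTR2A were plated for 18 h at 37 C, then loaded with calcium dye for 1 h. Compounds were preincubated 5 min at room temperature before DOI (4 nM solution) was added. Kinetic fluorescence was read for 3 min.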

[12] = target: 5-hydroxytryptamine receptor 2A (Homo sapiens) (UniProt P28223); assay: 5-hydroxytryptamine receptor 2A (HTR2A) small molecule agonists, cell-based qHTS assay (AID 1963587); further: nearly all actives have a fitted effect of over 30% in size
How it was run: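 HTR2A-CHO cells, plated 18 h at 37 C/5% CO2, dye-loaded 1 h at 37 C; compounds in DMSO added by pin tool (agonist mode). Intracellular calcium flux read as kinetic fluorescence on FDSS over 2 min at 1 s intervals.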

[13] = target: Muscarinic acetylcholine receptor M1 (Homo sapiens) (UniProt P11229); assay: Cholinergic receptor muscarinic 1 (CHRM1) small molecule antagonists, cell-based qHTS assay (AID 1963588); further: nearly all actives have a fitted effect of over 40% in size
Chain of Muscarinic acetylcholine receptor M1 (Homo sapiens) (P11229 whole entry, looked up): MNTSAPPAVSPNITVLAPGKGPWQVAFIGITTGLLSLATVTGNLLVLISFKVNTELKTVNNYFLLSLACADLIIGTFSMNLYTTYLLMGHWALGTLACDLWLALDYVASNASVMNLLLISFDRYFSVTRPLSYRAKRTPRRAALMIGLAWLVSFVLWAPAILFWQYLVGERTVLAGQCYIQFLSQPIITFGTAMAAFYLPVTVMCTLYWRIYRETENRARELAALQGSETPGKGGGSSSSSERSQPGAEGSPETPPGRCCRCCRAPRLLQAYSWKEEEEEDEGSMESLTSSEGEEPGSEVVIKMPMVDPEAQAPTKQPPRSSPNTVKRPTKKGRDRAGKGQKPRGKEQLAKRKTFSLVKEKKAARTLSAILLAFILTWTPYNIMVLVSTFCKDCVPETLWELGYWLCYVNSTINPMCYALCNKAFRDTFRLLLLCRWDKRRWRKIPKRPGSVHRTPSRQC
How it was run: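 Compounds were tested at 15 concentrations in three independent runs. Dye-loaded CHRM1-CHO cells were exposed 5 min at room temperature before stimulation by acetylcholine added at 50nM. Intracellular calcium was read kinetically on FDSS for 3 min.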

[14] = target: Muscarinic acetylcholine receptor M1 (Homo sapiens) (UniProt P11229); assay: Cholinergic receptor muscarinic 1 (CHRM1) small molecule agonists, cell-based qHTS assay (AID 1963589); further: nearly all actives have a fitted effect of over 35% in size
How it was run: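 Agonist-mode calcium-flux screen: compounds at 15 concentrations, three independent runs, were pin-transferred onto dye-loaded human CHRM1-CHO cells. Fluorescence was then recorded kinetically every second over minutes.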

[15] = cAMP Responsive Elements (CRE) small molecule antagonists, cell-based qHTS assay (AID 1963591; active means well fitted inhibition curve with a large enough effect in the signal ratio in the repeat runs, not every such curve was filed as active; the % refers to the signal ratio)
How it was run: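 Antagonist mode: compounds are added alongside the adenylyl cyclase activator NKH477 (0.25 uM final) to CRE-bla HEK293T cells for 3 h. LiveBLAzer FRET substrate, 2 h at room temperature, reports bla expression.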

[16] = target: Beta-2 adrenergic receptor (Homo sapiens) (UniProt P07550); assay: Adrenergic beta2 receptor (ADRB2) small molecule antagonists, cell-based qHTS assay (AID 1963592); further: series mostly up to about 92 µM; nearly all actives have a fitted effect of over 50% in size
Chain of Beta-2 adrenergic receptor (Homo sapiens) (P07550 whole entry, looked up): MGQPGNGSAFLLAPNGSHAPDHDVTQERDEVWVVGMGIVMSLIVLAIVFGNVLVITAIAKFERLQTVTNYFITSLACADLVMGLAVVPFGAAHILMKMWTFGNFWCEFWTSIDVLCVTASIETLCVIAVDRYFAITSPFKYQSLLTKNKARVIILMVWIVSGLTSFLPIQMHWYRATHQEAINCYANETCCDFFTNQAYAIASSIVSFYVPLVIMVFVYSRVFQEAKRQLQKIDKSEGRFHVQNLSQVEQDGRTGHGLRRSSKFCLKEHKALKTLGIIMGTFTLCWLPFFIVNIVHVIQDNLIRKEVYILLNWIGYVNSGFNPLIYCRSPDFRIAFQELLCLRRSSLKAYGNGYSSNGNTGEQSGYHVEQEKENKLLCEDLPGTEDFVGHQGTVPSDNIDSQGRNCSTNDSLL
How it was run: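 Assay format: CHO-ADRB2 cells, 18-20hr seeding at 37C/5% CO2, then compound plus 1nM isoproterenol agonist mix for 0.5hr RT. Homogeneous time-resolved fluorescence cAMP detection after 1hr, expressed as 665/615 nm ratio.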

[17] = target: D(2) dopamine receptor (Homo sapiens) (UniProt P14416); assay: Dopamine D2 receptor (DRD2) small molecule agonists, cell-based qHTS assay (AID 1963594); further: nearly all actives have a fitted effect of over 35% in size
Chain of D(2) dopamine receptor (Homo sapiens) (P14416 whole entry, looked up): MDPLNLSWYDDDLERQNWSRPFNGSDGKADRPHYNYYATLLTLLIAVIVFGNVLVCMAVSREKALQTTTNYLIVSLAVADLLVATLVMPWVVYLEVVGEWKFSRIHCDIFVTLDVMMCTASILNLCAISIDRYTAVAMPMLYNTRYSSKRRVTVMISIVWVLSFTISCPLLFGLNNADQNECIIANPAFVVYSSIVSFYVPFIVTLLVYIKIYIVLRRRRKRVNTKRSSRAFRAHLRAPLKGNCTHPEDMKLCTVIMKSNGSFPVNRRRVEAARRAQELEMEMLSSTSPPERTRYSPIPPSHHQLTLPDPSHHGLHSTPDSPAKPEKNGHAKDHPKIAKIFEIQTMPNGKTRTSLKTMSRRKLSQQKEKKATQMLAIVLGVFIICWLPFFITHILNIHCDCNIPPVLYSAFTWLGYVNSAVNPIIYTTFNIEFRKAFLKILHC
How it was run: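 HEK293 cells stably expressing DRD2 were cultured 24 h at 37 C, then given Ro20-1724 (0.1 mM final) and compounds for 10 min at room temperature. NKH477 (200nM) was then added for 30 min. cAMP was read by HTRF.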

[18] = target: D(2) dopamine receptor (Homo sapiens) (UniProt P14416); assay: Dopamine D2 receptor (DRD2) small molecule antagonists, cell-based qHTS assay (AID 1963595; active means well fitted inhibition curve with a large enough effect in the signal ratio in the repeat runs, with a control signal flat; the % refers to the signal ratio; further: potency means the concentration at half of the fitted maximal effect)
How it was run: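 Antagonism was scored as restored cAMP in HEK293-DRD2 cells. These cells were stimulated with 200 nM NKH477 and 12 nM quinpirole for 30 min at room temperature, in the presence of 0.1 mM Ro20-1724.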

[19] = cAMP Responsive Elements (CRE) small molecule agonists, cell-based qHTS assay (AID 1963590)
How it was run: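 Agonist mode: compound added to CRE-bla HEK 293T cells (2,000/well, 18 h after plating) for 3 h at 37 C/5% CO2. Reporter activity detected via FRET beta-lactamase substrate, 2 h room-temperature loading.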

SMILES | Potency [1] | Potency [2] | Potency [3] | outcome [4] | outcome [5] | Potency [6] | Potency [7] | Potency [8] | Potency [9] | Potency [10] | Potency [11] | Potency [12] | Potency [13] | Potency [14] | Potency [15] | Potency [16] | Potency [17] | Potency [18] | Potency [19]
CCOC(=N)CC(=O)OCC | inactive | inactive | inactive | inactive | inactive | inactive | inactive | inactive | inactive | inactive | inactive | inactive | inactive | inactive | inactive | inactive | inactive | inactive | –
O=C(Nc1ccc2c(O)c(N=Nc3ccc(N=Nc4ccc(S(=O)(=O)O)cc4)cc3)c(S(=O)(=O)O)cc2c1)c1ccccc1 | 30.6 µM (active) | inactive | inactive | inactive | inactive | inactive | inactive | inactive | inactive | inactive | inactive | inactive | inactive | inactive | – | inactive | inactive | inactive | –
COCCCN1CCC(NC(=O)c2cc(Cl)c(N)c3c2OCC3)CC1 | inactive | inactive | inactive | inactive | inactive | inactive | inactive | inactive | inactive | inactive | inactive | inactive | inactive | inactive | inactive | inactive | inactive | inactive | –
C=CCOC(=O)/C=C\C(=O)OCC=C | inactive | 24.8 µM (active) | inactive | inactive | inactive | inactive | inactive | inactive | inactive | inactive | inactive | inactive | inactive | inactive | – | inactive | inactive | inactive | –
CCCCCCCCCCCC[N+](C)(C)CCCCCCCCCCCC | 24.3 µM (active) | inactive | inactive | inactive | inactive | inactive | inactive | inactive | 40.8 µM (active) | inactive | inactive | inactive | inactive | inactive | – | inactive | inactive | 43.3 µM (active) | –
Cn1c(=O)c2c(ncn2CC(=O)O)n(C)c1=O | inactive | inactive | inactive | inactive | inactive | inactive | inactive | inactive | inactive | inactive | inactive | inactive | inactive | inactive | inactive | inactive | inactive | inactive | inactive
O=C1CCCN1CCO | inactive | inactive | inactive | inactive | inactive | inactive | inactive | inactive | inactive | inactive | inactive | inactive | inactive | inactive | – | inactive | inactive | inactive | –
CO[C@@H]1[C@H](OC(=O)/C=C/C=C/C=C/C=C/C(=O)O)CC[C@]2(CO2)[C@H]1[C@@]1(C)O[C@@H]1CC=C(C)C | inactive | 61.1 µM (active) | inactive | inactive | inactive | inactive | inactive | inactive | inactive | inactive | inactive | inactive | inactive | inactive | – | inactive | inactive | inactive | inactive
CC(C)(C)N(CCO)CCO | inactive | inactive | inactive | inactive | inactive | inactive | inactive | inactive | inactive | inactive | inactive | inactive | inactive | inactive | – | inactive | inactive | – | inactive
CC/C=C\CCOC(=O)c1ccccc1 | inactive | inactive | inactive | inactive | inactive | inactive | inactive | inactive | inactive | inactive | inactive | inactive | inactive | inactive | inactive | inactive | – | inactive | inactive
CC(=O)c1ccc2ccc3ccccc3c2c1 | inactive | inactive | inactive | inactive | inactive | inactive | inactive | inactive | inactive | inactive | inactive | inactive | inactive | inactive | inactive | inactive | inactive | inactive | –
CC(C)=CCC/C(C)=C/CC/C(C)=C/C(=O)OCC(=O)[C@@]1(O)CC[C@H]2[C@@H]3CCC4=CC(=O)C=C[C@]4(C)[C@H]3[C@@H](O)C[C@@]21C | 6.68 µM (active) | inactive | inactive | inactive | inactive | inactive | inactive | inactive | inactive | inactive | inactive | inactive | inactive | inactive | – | inactive | inactive | – | inactive
